We go through 93 compounds from PubChem BioAssay AID2314 (National Center for Advancing Translational Sciences (NCATS), 2010).

Molecules are shown by their SMILES. “And” between values parts separate entries of the source, which are not always exact repeats. Equal entries are not always repeated. Screen size: about 300,000 compounds; about 37,000 (12%) were called active. This is one part of a sample in which actives are shown more often than they occur. A number with no mark means an inactive call. Rule as the data show it: active = max response mostly above about 13% (no sharp cut-off); inactive = mostly below about 14%.

The assay in a line: Cycloheximide Counterscreen for Small Molecule Inhibitors of Shiga Toxin. Also: read at 38.3 µM for the half of the compounds with a filed dose; 0% is about no effect. To be noted: cell reporter, cycloheximide protein synthesis inhibition counterscreen; stronger effect = higher value.
With `CC(NS(=O)(=O)c1ccc(Cl)cc1)C(=O)Nc1ccc2c(c1)OCCO2` (stereo not drawn), the max response is -1.8%.

In the case of `Cc1nn(C)c(Cl)c1CN1CCC(n2nccc2NC(=O)C2CCCC2)CC1`, the max response was -0.568%.

As to `CCOC(=O)c1c(-c2ccccc2)oc2ccc(OCC(=O)NN)cc12`, the max response was -3.08%.

Regarding `Cc1cc(OCCCN2CCN(Cc3ccccc3)CC2)ccc1[N+](=O)[O-]`, the max response was 2.14%.

In the case of `O=C1/C(=C/c2coc3ccc(O)cc3c2=O)SC(=S)N1c1ccccc1`, the max response was -2.68%.

As to `CC(C)[C@@H]1COC(c2cccc(C3=N[C@H](C(C)C)CO3)c2)=N1`, the max response was 33.7% (active).

As to `Cc1ccc(-c2csc(NC(=O)c3cccs3)n2)cc1`, the max response is 60.5% (active).

As to `CCN(CC)C(=O)CSc1nc2ccccc2o1`, the max response was 21.2% (active).

With `COC(=O)c1cccc([N+](=O)[O-])c1CS(=O)(=O)c1ccc(C)cc1`, the max response was 1.48%.

As for `CCOc1ccc2cc(C#N)c(SCC(=O)OC)nc2c1`, the max response is 26.6% (active).

As to `O=C(NCCCNC(=O)c1ccccc1Cl)c1cnccn1`, the max response is -1.06%.

As for `COc1ccc(CN2C3CCCC2CC(NC(=O)c2cccc(F)c2)C3)cc1` (stereo not drawn), the max response is -1.01%.

As for `CCOc1ccc(CN(C)C(=O)c2ccc(=O)[nH]c2)cc1`, the max response was -4.67%.

Turning to `O=C(Nc1cccc(NC(=O)c2ccc(Br)cc2)c1)c1ccccc1`, the max response was 2.45%.

As for `Cc1ccc(C(=O)NC23CC4CC(CC(C4)C2)C3)c(Cl)c1`, the max response is 11.3%.

With `Cc1cc(NS(=O)(=O)c2ccc(NC(=S)NC(=O)c3ccc(F)cc3Cl)cc2)no1`, the max response is -1.71%.

Regarding `COc1ccccc1OCCNC(=O)CCNC(=O)c1ccccc1Cl`, the max response is 5.13%.

On to `CN1CCN(S(=O)(=O)c2ccc(NC(=S)NC(=O)C3CC3)cc2)CC1`, for which the max response was 1.23%.

With `CSc1ccc(CCNC(=O)CS(=O)(=O)Cc2nc(-c3ccccc3F)oc2C)cc1`, the max response was -3.5%.

For `COc1ccc(N(Cc2ccccc2)S(=O)(=O)c2cccc(C(=O)O)c2)cc1`, the max response is -3.66%.

`O=C(Cc1c(O)c2ccccc2[nH]c1=O)NCc1ccccc1`: the max response is -2.53%.

For the compound `O=C(NCc1cccs1)c1ccc(Br)o1`, the max response is 6.23%.

For the compound `CCn1c(/C=C/Nc2ccccc2)[n+](CC)c2ccc(C(=O)OCC(F)(F)F)cc21`, the max response was -3.17%.

In the case of `O=C(CN1CCN(C(=S)NC2CCCC2)CC1)Nc1ccc(Oc2ccccc2)cc1`, the max response is -0.686%.

`CC(C)(C)c1cnnn1-c1ccc([N+](=O)[O-])cc1`: the max response was 6.21%.

For the compound `CCC1(C)Cc2c(sc3nc(SC)nc(N)c23)CO1` (stereo not drawn), the max response is 8.94%.

As for `Cc1ccn(-c2cccc(-n3ccc(C)n3)n2)n1`, the max response is 91.1% (active).

Consider `Cc1cccc(N(C(=O)c2sc(C)nc2C)C(C(=O)NCC2CCCO2)c2ccccc2)c1` (stereo not drawn), for which the max response is -2.65%.

For `CN(C)c1ccc(-n2cccc2/C=C2/SC(=Nc3ccc(F)cc3)NC2=O)cc1`, the max response was 1.13%.

As to `O=C(CCS(=O)(=O)c1cccc2nsnc12)N1CCN(c2ccccc2F)CC1`, the max response was 6.58%.

On to `CC(=O)c1ccc(NC(=O)CCNS(=O)(=O)c2cc(Br)cnc2N)cc1`, for which the max response is -6.69%.

As to `CCC(Cc1ccccc1)NC(=O)C1CCCCC1` (stereo not drawn), the max response was 5.22%.

For `C#C[C@]1(O)CC[C@H]2[C@@H]3CCC4=CC(=O)CC[C@@H]4[C@H]3CC[C@@]21CC`, the max response was -12.5% and -2.99% and -5.94%.

Take `Cc1cnc(C(=O)N2CCCC(N3CCN(c4ccccc4F)CC3)C2)cn1` (stereo not drawn): the max response is 7.17%.

For the compound `O=C(NC(=S)NC1CCSC1=O)c1ccccc1F` (stereo not drawn), the max response was 24.5% (active).

With `CC1CCN(C(=S)c2ccc(-c3ccc(Cl)cc3Cl)o2)CC1`, the max response was 8.41%.

Regarding `COc1ccc(/C(C)=N\NC(=O)c2ccc(-c3ccccc3)cc2)c(F)c1`, the max response was 0.503%.

As for `OC(CNCCc1ccc(Cl)cc1Cl)COc1ccccc1` (stereo not drawn), the max response is -1.8%.

Consider `O=C(/C=C/c1ccc([N+](=O)[O-])cc1)NCCSCc1ccco1`, for which the max response was 9.78%.

For the compound `CCOC(=O)C(NC(C)=O)C(=O)Nc1ccc(OC)cc1` (stereo not drawn), the max response was -2.02%.

Take `CC(C)(C)C(=O)Nc1ccc(-c2cn3cccnc3n2)cc1`: the max response was 28.5% (active).

In the case of `O=C(Nc1ccc(Br)cn1)c1ccc([N+](=O)[O-])cc1Cl`, the max response was 51.7% (active).

In the case of `CCOc1ccc(S(=O)(=O)NCc2ccc3c(c2)OCO3)cc1C`, the max response was -1.1%.

Turning to `CSc1ccc(CN2C(=O)NC3(CCCCCC3)C2=O)cc1`, the max response is -3.95%.

For `O=C(/C=C/NNC(=O)c1cccc(Br)c1)c1ccccc1`, the max response was 22.3%.

Turning to `CCOC(=O)c1cnc(SCc2nc(N)nc(Nc3ccc(OC)cc3)n2)nc1N`, the max response was 19.8%.

Consider `COc1ccc(NC(=O)CCC(=O)Nc2cc(OC)c(NC(=O)c3ccco3)cc2OC)c(OC)c1`, for which the max response is -4.97%.

Regarding `CC1(C)SC2C(NC(=O)COc3ccccc3)C(=O)N2C1C(=O)O` (stereo not drawn), the max response was -0.647%.

Turning to `COc1cccc(NC(=O)N2CCCC2C(=O)NC2CCCCC2)c1` (stereo not drawn), the max response was -2.55%.

On to `COc1ccc(CCNC(=O)CN(C)S(=O)(=O)c2ccc3nc(C)sc3c2)cc1OC`, for which the max response was -1.23%.

Consider `COc1ccccc1C(=O)Nc1ccc(OCc2nnc3c4ccccc4c(C)nn23)cc1`, for which the max response was 1.98%.

On to `COc1cc(C(=O)NCC2(c3ccccc3)CCCC2)ccc1OC(C)C`, for which the max response was -3%.

For `Cc1cccc(OCC(=O)Nc2ccc(C(=O)O)cc2NC(=O)COc2cccc(C)c2)c1`, the max response was 2.91%.

As for `C=CCNC(=O)c1cc2nc(C3CC3)cc(C(F)F)n2n1`, the max response is 11.1%.

On to `CCOc1ccc(NC(=O)[C@H](C)NC(=O)C2CC(=O)N(c3ccc(OC)cc3)C2)cc1` (stereo partly drawn), for which the max response was 4.95%.

For the compound `CSCC[C@H](NC(=O)N1CCn2c1nc1ccccc12)C(=O)NC1CCCCC1`, the max response is 19.4%.

With `O=C(CN1CCN(S(=O)(=O)/C=C/c2ccccc2)CC1)Nc1ccc(N2CCOCC2)cc1`, the max response is -1.05%.

As to `O=C(CN1C(=O)NC2(CCCCC2)C1=O)NCCc1c[nH]c2ccccc12`, the max response was -0.529%.

For `c1ccc(-c2cn3c(n2)CCc2ccc4cccnc4c2-3)cc1`, the max response was 11.1%.

As to `COc1ccccc1C1CCN(c2ccc([N+](=O)[O-])cn2)CC1`, the max response was 4.09%.

Take `Cc1ccc(Cn2c(SCC(=O)N/N=C/c3ccccc3OCC(=O)O)nc3ccccc32)cc1`: the max response is 3.56%.

With `Cc1ccc(S(=O)(=O)N(Cc2ccc(Cl)cc2)c2ccccc2C(=O)NCc2cccnc2)cc1`, the max response was 7.18%.

As for `Cc1ccc(OCC(=O)NCCCNC(=O)c2cccnc2)cc1C`, the max response was -4.42%.

As for `O=C(CO/N=C/c1ccccc1O)NNC(=O)c1ccccc1Cl`, the max response was -2.64%.

With `Cc1cccc(NC(=O)COc2ccc(Br)cc2C)n1`, the max response is 42.7% (active).

Take `CC(=O)c1c(C)oc2ccc(NS(=O)(=O)c3ccccc3)cc12`: the max response was -4.79%.

For `Cc1ccc2[nH]cc(CCCN3C(=O)c4ccccc4C3=O)c2c1`, the max response is 10.1% (active).

For the compound `CN(CC(=O)Nc1ccc(F)cc1)C(=O)c1ccc(-c2ccc(Cl)cc2)o1`, the max response was 10.2%.

Consider `CCO[C@@H]1OC(C(=O)NC2CC2)=C[C@H](C)[C@H]1CCCO`, for which the max response was -1.17%.

`O=C(Nc1ccncc1)c1ccc([N+](=O)[O-])cc1Cl`: the max response is -4.24%.

As for `C(=N/N1CCN(c2ccccc2)CC1)/c1cccs1`, the max response was 36.9% (active).

In the case of `Cc1cc(C)cc(NC(=O)C2CCN(c3nc(C)cc(C)n3)CC2)c1`, the max response was -2.08%.

With `COc1ccc(C2CC(c3ccccc3)=NN2C(=O)CSc2nccc(=O)[nH]2)cc1` (stereo not drawn), the max response is 40% (active).

As for `CCCCCc1ccc(-c2ccc(OCC)cc2)nc1`, the max response is 15.6% (active).

Take `O=C(O)C1CCN(C(=O)OCc2ccccc2)CC1`: the max response is 40.2% (active).

As for `CCOC(=O)C1=C(C)OC(N)=C(C#N)C1c1cncc(-c2ccc(F)cc2)c1` (stereo not drawn), the max response was -4.52%.

As for `C/C(=N\NC(=O)Cc1ccc(Br)cc1)c1cccnc1`, the max response was 1.49%.

As for `CO/N=C(/CS(=O)(=O)c1ccc(Br)cc1)c1ccc(OC)cc1`, the max response was 0.74%.

For the compound `Cc1ccccc1NC(=O)CSc1ccc2nnc(-c3ccccn3)n2n1`, the max response was -1.54%.

`COc1cccc(-n2c(N)cc(=O)nc2SCC(=O)Nc2cc(C)on2)c1`: the max response is -3.66%.

In the case of `O=C(NCCCN1CCOCC1)c1cnn2c(-c3ccccc3)cc(-c3ccccc3)nc12`, the max response was -2.91%.

With `COc1ccccc1N1CCN(S(=O)(=O)CCNC(=O)c2ccc(OC(C)C)cc2)CC1`, the max response is -4.03%.

In the case of `COc1cc2c(C(=O)N3CCN(C)CC3)c(CSc3ccccc3)n(C)c2cc1Br`, the max response is -3.14%.

With `Cc1ccc(SCC(CC(C)C)N2CCN(CCc3ccccc3)CCC2=O)cc1` (stereo not drawn), the max response is 40% (active).

Consider `Cc1ccc(S(=O)(=O)CC(=O)Nc2nnc(C)s2)cc1`, for which the max response is -6.45%.

Consider `FC(F)(F)c1ccc(CN2C[C@@H]3C(c4ccccc4)C4(c5ccccc5)CC3(C4)[C@H]2c2ccccc2)cc1` (stereo partly drawn), for which the max response was -2.46%.

For `COc1ccc(CSc2nnnn2-c2ccc(O)cc2)cc1F`, the max response is -3.78%.

Turning to `Cc1ccc(O)c(CNc2nc3ccccc3n2C)c1`, the max response is 35% (active).

With `O=C(CN1CCN(S(=O)(=O)c2ccc(Cl)s2)CC1)NCc1ccc(Cl)cc1`, the max response is 30.7% (active).

For `NS(=O)(=O)c1ccc(CCNS(=O)(=O)c2cccc3cccnc23)cc1`, the max response was -5.53%.

On to `Cc1ccc2[nH]cc(CCNC(=O)c3ccc([N+](=O)[O-])cc3)c2c1`, for which the max response was 0.0509%.

On to `COc1ccc(CCNCc2c(-c3ccccc3)n(C)c3ccccc23)cc1`, for which the max response was -3.43%.

Regarding `CC(C)C(NS(=O)(=O)c1cccs1)C(=O)Nc1nc(C(C)(C)C)cs1` (stereo not drawn), the max response was -2.46%.
